KinaseGlo FLuc – counter-screen: inhibitors of Kinase-Glo firefly luciferase; Q27757; Kinase-Glo luciferase, ATP luminescence, 8 min; Potency, µM (series often up to 38.3 µM), inactives show at the highest dose activity change, negative = inhibition, actives largely listed as inhibitors; 200,000 compounds, 0.28% hits; AID 1379; also: % is scaled to controls: 0 for no effect and ±100 for the full control effect; nearly all actives have a fitted effect of over 60% in size
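Compounds were added to a substrate mix at pH 7.2 (50 mM imidazole, 10 uM ATP, within the enzyme's linear range), followed by Kinase-Glo detection reagent; luminescence was measured after 8 minutes at ambient temperature.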
SMN2 splice enh – enhancers of SMN2 splice variant expression; HEK293 SMN2-luciferase splicing reporter, luminescence, 30-36 h; Potency, µM (doses to about 46.1 µM), inactives show at the top dose activity change, positive = activation, actives largely listed as activators; 210,000 compounds, 2.8% hits; AID 1458; also: % of control where 0% means no effect; nearly all actives have a fitted effect of over 55% in size
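HEK293 cells carry an SMN2 minigene-luciferase reporter in which exon 7 inclusion puts luciferase in frame. Cells were seeded at 2000 cells/well, attached for 10-12 hours, then exposed to compounds for 30-36 hours at 37C before ONE-Glo luminescence.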
ELG1 genotox – genotoxicity induction in ELG1-luciferase HEK293T cells. HEK293T ELG1-luciferase reporter, luminescence, 16 h. Potency, µM (series often up to 46 µM), for the others: at the top dose activity change, positive = activation, most hits filed as activators. 330,000 compounds, 1.3% hits; also: % of control where 0% means no effect; nearly all actives have a fitted effect of over 60% in size
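Genotoxic stress is detected as increased luminescence from luciferase-tagged ELG1 in HEK293T cells, measured with ONE-Glo after a 16 hr treatment at 37 °C.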
FLuc modulator – firefly luciferase modulation, counter-screen for miR-21 project; P08659; purified FLuc, Km substrates, luminescence inhibition; Potency, µM (highest dose often 57.5 µM), for inactives: top-dose activity change, negative = inhibition, most hits filed as inhibitors; 360,000 compounds, 6.9% hits; AID 588342;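 also: plate controls were vehicle for no effect and reference inhibitor for full effect; nearly all actives have a fitted effect of over 55% in size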
Target sequence (P08659 whole entry, looked up): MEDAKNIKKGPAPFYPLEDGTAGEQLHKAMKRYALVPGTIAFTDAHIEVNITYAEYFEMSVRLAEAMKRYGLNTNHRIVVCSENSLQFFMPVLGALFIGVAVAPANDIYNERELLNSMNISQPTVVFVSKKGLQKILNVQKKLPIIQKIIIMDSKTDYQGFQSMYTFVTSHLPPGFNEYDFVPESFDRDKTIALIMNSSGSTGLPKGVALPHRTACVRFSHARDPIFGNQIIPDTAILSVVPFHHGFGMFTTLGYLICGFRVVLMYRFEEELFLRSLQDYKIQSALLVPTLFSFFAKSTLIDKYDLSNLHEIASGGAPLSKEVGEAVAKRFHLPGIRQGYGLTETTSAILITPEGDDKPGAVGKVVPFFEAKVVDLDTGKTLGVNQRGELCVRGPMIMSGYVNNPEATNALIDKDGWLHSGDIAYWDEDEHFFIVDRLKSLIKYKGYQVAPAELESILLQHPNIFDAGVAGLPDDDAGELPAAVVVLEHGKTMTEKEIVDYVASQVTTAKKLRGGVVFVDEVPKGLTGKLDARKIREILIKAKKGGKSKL
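Purified P. pyralis luciferase (10nM final) with 10uM D-luciferin and 10uM ATP (Km levels) in 50mM Tris acetate pH 7.5, 10mM Mg acetate, 0.01% Tween-20, 0.05% BSA; qHTS 6-point titration, ~60 µM downward; luminescence read.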
Rab9 promoter act – Rab9 promoter activation | Potency, µM (top dose mostly 9.22 µM), for the others: top-dose activation, negative = inhibition, actives largely listed as activators | 320,000 compounds, 2.8% hits | Huh7 Rab9 promoter-luciferase reporter, luminescence, 24 h | AID 485297; also: % of control where 0% means no effect; nearly all actives have a fitted effect of over 60% in size
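Promoter activation is measured as luciferase luminescence in Huh7 cells stably transfected with a Rab9 promoter–luciferase construct, following 24 h compound exposure at 37 °C and 10 min reagent incubation at ambient temperature.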
NPC1 prom act – NPC1 promoter activation. 320,000 compounds, 2.4% hits. Potency, µM (top dose mostly 9.22 µM), for inactives: at the top dose activation, most hits filed as activators. Huh7 NPC1 promoter luciferase reporter, 24 h; also: % of control where 0% means no effect; nearly all actives have a fitted effect of over 60% in size
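Readout is luciferase luminescence, reflecting NPC1 promoter activation in stably transfected Huh7 cells after 24 h compound exposure at 37 °C in reduced-serum medium with 10% FBS.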
Active calls of the source: *; ? = inconclusive; . = no result shown; [ ] = dose if it differs, or a comment. Only some compounds are listed: those with a hit (about 7.5% of all), similar ones and a draw of the others. Calls follow the shape of the dose curve; as a rule, active = well fitted curve in the direction sought with a large enough effect; inconclusive = small, poorly fitted or top-dose-only effect, or another doubt; inactive = no such curve, though single readings can be large; an effect the other way counts as inactive or inconclusive. Potency is read from the fitted curve at half-maximal effect.

SMILES	KinaseGlo FLuc	SMN2 splice enh	ELG1 genotox	FLuc modulator	Rab9 promoter act	NPC1 prom act
COc1ccccc1-c1nnc(Nc2nc3c(OC)cccc3s2)o1	-8%	-13%	14%	2.7µM*	3%	-5%
CCC(Sc1nnc2c3ccccc3n(CC)c2n1)C(=O)Nc1ccc(NC(C)=O)cc1 (stereo not drawn)	.	-4%	.	-14%	.	.
COc1cc(/C=C2/CC(C)OC2=O)c([N+](=O)[O-])cc1OC (stereo not drawn)	.	.	0%	-6%	-6%	3%
CCOc1ccccc1-n1nnnc1SCc1nc2ccccc2s1	-2%	-28%	-4%	13µM*	17%	14%
CCOC(=O)c1ccc(NC(=O)Nc2ccccn2)cc1	-7%	.	?	2.7µM*	1.3µM*	2.5µM*
COC(=O)c1ccc(NC(=O)CC(=O)Nc2ccc(C(=O)OC)cc2)cc1	.	.	2%	1%	-3%	-2%
Cc1cc(C(=O)CN2C(=O)C(=O)N(C3CCCC3)C2=O)c(C)n1CCc1ccc(F)cc1	.	.	-6%	0%	-6%	1%
O=C(CNC(=O)c1ccc(Cl)cc1Cl)OCCOc1ccccc1	.	.	7%	17µM*	13%	15%
COc1ccc(C)cc1NC(=O)C(=O)NCC(c1cccnc1)N1CCc2ccccc21 (stereo not drawn)	.	.	.	-18%	.	.
Nc1nc2ccc(N3CCOCC3)cc2s1	-1%	16µM*	8.2µM*	11µM*	2.8µM*	?
C/C(=N/NC(=O)c1cccc(N2CCCC2=O)c1)c1ccncc1	-5%	.	?	15µM*	3.2µM*	?
COc1cccc2cc(C(=O)N3CCc4ccccc4C3)c(=O)oc12	-5%	-5%	?	17µM*	6%	0%
O=[N+]([O-])c1ccc(-c2nc(Nc3cccc(O)c3)c3ccccc3n2)cc1	.	.	-14%	-4%	-4%[1.84 µM]	-4%
Cc1cccn2cc(CSc3ccccc3N)nc12	-5%	?	6.5µM*	6µM*	2.5µM*	2.2µM*
Cc1csc2nc(COC(=O)c3ccccc3NC(=O)COc3ccccc3F)cc(=O)n12	.	.	.	1%	.	.
O=C(NCc1ccccc1Cl)c1ccc2c(c1)N(Cc1ccccc1)C(=O)c1ccccc1S2	.	.	.	0%	.	.
COc1ccc(Cl)cc1NC(=O)c1noc2c1CCc1ccccc1-2	.	0%	.	-3%	.	.
CN(c1ccccc1)S(=O)(=O)c1nnc(NC(=O)c2ccccc2)s1	.	.	.	0.19µM*	.	.
CC(=O)c1ccc(OC(=O)COc2ccccc2)cc1	.	.	24%	21µM*	0%	1%
O=C(NOCc1ccccc1)c1ccc(Cl)cc1Cl	.	.	?	1.3µM*	0.4µM*	0.56µM*
CCC1CN(C(=O)N2CCC(C(=O)NCCc3ccccc3Cl)CC2)c2cc(C)ccc2O1 (stereo not drawn)	.	.	.	7%	.	.
CC(=O)N1CCC(N(Cc2ccc(C)o2)C(=O)Nc2cccc(C(F)(F)F)c2)CC1	.	.	.	-2%	.	.
Oc1[nH]c2ccccc2c1N=Nc1ccc(F)cc1	-5%	-12%[1.84 µM]	?	4.8µM*	?	23%
O=C(CSc1ncc(-c2ccccc2)[nH]1)Nc1ccccc1F	0%	10%	?	27µM*	25%	18%
COc1ccc(CC(=O)OCN2C(=O)c3ccccc3C2=O)cc1OC	.	.	-2%	2%	-5%	0%
SMILES	KinaseGlo FLuc	SMN2 splice enh	ELG1 genotox	FLuc modulator	Rab9 promoter act	NPC1 prom act
C(=N\Nc1nc2ccccc2s1)/c1ccccn1	.	.	?	0.076µM*	-28%	-6%
O=C(C1CCN(S(=O)(=O)c2cccc3nonc23)CC1)N1CCN(c2ccccc2)CC1	.	-10%	.	4%	.	.
CCOc1ccccc1NC(=O)c1nc(SC(C)C)ncc1Cl	.	7%	.	-10%	.	.
CC(C)CNC(=O)COC(=O)c1c2c(nc3ccccc13)/C(=C/c1cccs1)CC2	.	.	-11%	5.4µM*	-7%	-29%
Cc1ccc(C)c(N=Nc2nc3ccccc3n2C)c1	?	?	?	0.95µM*	2µM*	3.2µM*
COc1ccc(OCc2nnc(SCC(=O)N(C)Cc3ccccc3)n2N)cc1	6%	0%	-4%	?	1%	-3%
CCSc1nnc(NC(=O)c2ccc3c(c2)OCO3)s1	-3%	10µM*	2.1µM*	6.7µM*	1.6µM*	2.5µM*
COc1ccc(OC)c(CNC(=O)c2cc3ccc4cccnc4c3[nH]2)c1	.	.	.	-20%	.	.
COc1ccccc1C(=O)Nc1ccc(-c2nnn(CC(=O)N3CCN(C(=O)c4ccco4)CC3)n2)cc1	2%	-36%	-11%	17µM*	11%	-2%
O=C(Nc1ccc(F)c(Cl)c1)c1ccc2c(c1)OCO2	.	.	?	4.8µM*	1.3µM*	1.8µM*
CCOc1ccc(NC(=O)c2cccc3ccccc23)cc1	.	.	4%	-17%	14%	-11%
CCOc1ccc(C(=O)NCCn2cc(SCC(=O)Nc3ccccc3)c3ccccc32)cc1	.	-17%	.	?	.	.
Cn1c2ccccc2c(=O)c2cc(C#Cc3ccc(N)cc3)ccc21	.	.	6%	6µM*	?	?
Nc1nc(-c2ccc(Cl)cc2)nn1C(=O)c1cccs1	3%	6%	-1%	0%	0%	-10%
COCc1cc(C)nc2oc(C(=O)c3ccccc3)c(N)c12	-3%	10%	4%	17µM*	3%	-1%
CC(=O)c1cc(-c2ccc(F)cc2)n(CCC(=O)Nc2nc3ccc(C)cc3s2)c1C	.	.	.	5%	.	.
Cc1ccc(COc2ccc3oc(-c4ccccc4)c(C(=O)O)c3c2)cc1	.	11%	.	11µM*	.	.
Cc1ccc2c(c1)-c1nc3ccccc3cc1C2=NC1CCCCC1	-2%	6.3µM*	?	11µM*	3.5µM*	?
O=C(CN1C(=O)C2(SCC(=O)N2c2cccc(Cl)c2)c2ccccc21)NCCc1ccccc1 (stereo not drawn)	.	.	.	-10%	.	.
COc1ccc(-n2c(/C=C/c3cccc4ccccc34)nc3ccccc3c2=O)cc1Cl	.	.	.	-1%	.	.
Cc1cc(=O)[nH]c(N/N=C/c2ccc([N+](=O)[O-])cc2)n1	3%	-10%	10%	-1%	0%	-2%
Cc1cccc(-n2c(=O)c3ccccc3n(Cc3ccc(F)cc3)c2=O)c1	.	13%	.	0%	.	.
COc1ccc(NC(=O)N2CCN(S(=O)(=O)c3ccc4c(ccn4C)c3)CC2)cc1OC	.	.	.	0%	.	.
